# Measurements from PMC8384837, “Expanding the binding specificity for RNA recognition by a PUF domain”.
# Positions count from the first letter of the chain named.
# Key:
# Experiment in all cases: yeast three-hybrid, YBZ-1, SC-Leu-His + 0.5 mM 3-AT, 4 days
# Conditions in all cases: tags: N-Gal4 AD-HA kept; label: inside an RPR1-promoter hybrid RNA with tandem MS2 sites; ssRNA
# PUM1 PUF domain R6-VYR = biological target: T1, PUM1 PUF domain R6-VYR (Homo sapiens, UniProt Q14671 828-1176, N1043V;Q1047R)
# T1 sequence: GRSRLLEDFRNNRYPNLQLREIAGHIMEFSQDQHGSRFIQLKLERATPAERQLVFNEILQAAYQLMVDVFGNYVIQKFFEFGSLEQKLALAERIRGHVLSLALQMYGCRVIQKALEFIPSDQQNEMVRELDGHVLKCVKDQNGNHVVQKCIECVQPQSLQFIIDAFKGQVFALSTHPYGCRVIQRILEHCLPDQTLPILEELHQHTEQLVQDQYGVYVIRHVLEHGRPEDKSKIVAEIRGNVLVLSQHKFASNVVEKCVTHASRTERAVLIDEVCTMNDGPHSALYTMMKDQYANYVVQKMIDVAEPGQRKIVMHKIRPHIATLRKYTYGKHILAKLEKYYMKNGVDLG
# In short: (§1)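 Repeat regions from input (SC-Leu) and selection (SC-Leu-His + 0.5 mM 3-AT) plates were PCR-amplified and Illumina-sequenced after four days of growth. The cells were strain YBZ-1 with a LexA–MS2 coat fusion and a HIS3 reporter, co-expressing Pumilio-1 PUF domain libraries and matching RNA elements from a centromeric plasmid. The interaction score is the log change in variant frequency from input to selection, taken in log2 with a pseudocount of 1 for absent variants.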
# PUM1 PUF domain R7-GNR = PUM1 PUF domain R7-GNR (Homo sapiens, UniProt Q14671 828-1176, S1079G;E1083R)
# In short: as §1
# PUM1 PUF domain R5-RGC = PUM1 PUF domain R5-RGC (Homo sapiens, UniProt Q14671 828-1176, C1007R;R1008G;Q1011C)
# In short: as §1
# PUM1 PUF domain R5-RSP = PUM1 PUF domain R5-RSP (Homo sapiens, UniProt Q14671 828-1176, C1007R;R1008S;Q1011P)
# In short: as §1
# PUM1 PUF domain R3-VRG = PUM1 PUF domain R3-VRG (Homo sapiens, UniProt Q14671 828-1176, C935V;Q939G)
# In short: as §1
# PUM1 PUF domain R6-SHR = biological target: T2, PUM1 PUF domain R6-SHR (Homo sapiens, UniProt Q14671 828-1176, N1043S;Y1044H;Q1047R)
# T2 sequence: T1 sequence with V216S, Y217H
# In short: as §1
# PUM1 PUF domain R5-IYM = PUM1 PUF domain R5-IYM (Homo sapiens, UniProt Q14671 828-1176, C1007I;R1008Y;Q1011M)
# In short: as §1
# PUM1 PUF domain R3-DFV = PUM1 PUF domain R3-DFV (Homo sapiens, UniProt Q14671 828-1176, C935D;R936F;Q939V)
# In short: as §1
# PUM1 PUF domain R3-SCY = PUM1 PUF domain R3-SCY (Homo sapiens, UniProt Q14671 828-1176, C935S;R936C;Q939Y)
# In short: as §1
# PUM1 PUF domain R6-DYQ = biological target: T3, PUM1 PUF domain R6-DYQ (Homo sapiens, UniProt Q14671 828-1176, N1043D)
# T3 sequence: T1 sequence with V216D, R220Q
# In short: as §1
sequence,measurement,setting,value
GGCUAGAACUAGUGGAUCCCCCGGCGCCCGGCGGCUCGAGCCCGGGUAAGUGAAAAUAGUCUGCAUGCCGCCGGGCGCCAUGCCUGCAGGUCGACUCUAGAAAACAUG,binding signal,PUM1 PUF domain R6-VYR,6.09 log2 enrichment (interaction score)
GGCUAGAACUAGUGGAUCCCCCGGCGCCCGGCGGCUCGAGCCCGGGUAAGUUUAAAUAGUCUGCAUGCCGCCGGGCGCCAUGCCUGCAGGUCGACUCUAGAAAACAUG,binding signal,PUM1 PUF domain R7-GNR,2.05 log2 enrichment (interaction score)
GGCUAGAACUAGUGGAUCCCCCGGCGCCCGGCGGCUCGAGCCCGGGUAAGUGUUAAUAGUCUGCAUGCCGCCGGGCGCCAUGCCUGCAGGUCGACUCUAGAAAACAUG,binding signal,PUM1 PUF domain R5-RGC,3.22 log2 enrichment (interaction score)
same,binding signal,PUM1 PUF domain R5-RSP,1.1 log2 enrichment (interaction score)
GGCUAGAACUAGUGGAUCCCCCGGCGCCCGGCGGCUCGAGCCCGGGUAAGUGUAAGUAGUCUGCAUGCCGCCGGGCGCCAUGCCUGCAGGUCGACUCUAGAAAACAUG,binding signal,PUM1 PUF domain R3-VRG,0.46 log2 enrichment (interaction score)
GGCUAGAACUAGUGGAUCCCCCGGCGCCCGGCGGCUCGAGCCCGGGUAAGUGUCAAUAGUCUGCAUGCCGCCGGGCGCCAUGCCUGCAGGUCGACUCUAGAAAACAUG,binding signal,PUM1 PUF domain R5-RGC,1.32 log2 enrichment (interaction score)
same,binding signal,PUM1 PUF domain R5-RSP,2.36 log2 enrichment (interaction score)
GGCUAGAACUAGUGGAUCCCCCGGCGCCCGGCGGCUCGAGCCCGGGUAAGUGCAAAUAGUCUGCAUGCCGCCGGGCGCCAUGCCUGCAGGUCGACUCUAGAAAACAUG,binding signal,PUM1 PUF domain R6-SHR,5.39 log2 enrichment (interaction score)
GGCUAGAACUAGUGGAUCCCCCGGCGCCCGGCGGCUCGAGCCCGGGUAAGUGUAAAUAGUCUGCAUGCCGCCGGGCGCCAUGCCUGCAGGUCGACUCUAGAAAACAUG,binding signal,PUM1 PUF domain R5-IYM,3.85 log2 enrichment (interaction score)
same,binding signal,PUM1 PUF domain R6-SHR,4.81 log2 enrichment (interaction score)
same,binding signal,PUM1 PUF domain R3-VRG,3.39 log2 enrichment (interaction score)
same,binding signal,PUM1 PUF domain R3-DFV,5.54 log2 enrichment (interaction score)
same,binding signal,PUM1 PUF domain R3-SCY,3.56 log2 enrichment (interaction score)
same,binding signal,PUM1 PUF domain R6-DYQ,6.54 log2 enrichment (interaction score)
same,binding signal,PUM1 PUF domain R6-VYR,2.97 log2 enrichment (interaction score)
